Consider 13 molecules from PubChem BioAssay.

Experiment in all cases: BK channel mutant inhibitors and activators – cell-based, U2OS BacMam, thallium flux, beta subunits, selectivity assay, profiling panel (AID 1259406);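 also: initial slope of Thallos dye fluorescence rise after thallium is added; log ratio against the mean of 0.3% DMSO vehicle wells on the same plate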
One experiment has as its system F380Y. To be noted: U2OS BacMam BK variants, at 30 µM.
A further experiment concerns F380Y/beta1. Conditions: U2OS BacMam BK variants, at 30 µM.
In the next experiment the test system is F380Y/beta2Delta. Conditions: U2OS BacMam BK variants, at 30 µM.
The subject of the next experiment is F380Y/beta4. Conditions: U2OS BacMam BK variants, at 30 µM.
Experiment [1] has as its target Calcium-activated potassium channel subunit alpha-1 (Homo sapiens) + Leucine-rich repeat-containing protein 26 (Homo sapiens) (UniProt Q12791+Q2I0M4). To be noted: U2OS BacMam BK variants, F380Y/Slo1WT/gamma1, at 30 µM.
The subject of the next experiment is R275C. To be noted: U2OS BacMam BK variants, at 30 µM.
The subject of another experiment is R275C/beta1. To be noted: U2OS BacMam BK variants, at 30 µM.
The subject of a further experiment is R275C/beta2Delta. To be noted: U2OS BacMam BK variants, at 30 µM.
The next experiment has as its system R275C/beta4. To be noted: U2OS BacMam BK variants, at 30 µM.
The next experiment deals with R275C/Slo1WT/beta2. To be noted: U2OS BacMam BK variants, at 30 µM.

Unmarked numbers belong to inactive results. Active and inactive are the calls of the source.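 The calls were made as follows: active = thallium flux through the channel raised or lowered by more than 3 SD from vehicle-only wells, actives on both sides; inactive = the rest.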

Sequence of Calcium-activated potassium channel subunit alpha-1 (Homo sapiens) + Leucine-rich repeat-containing protein 26 (Homo sapiens) (Q2I0M4 whole entry, looked up, one chain of several): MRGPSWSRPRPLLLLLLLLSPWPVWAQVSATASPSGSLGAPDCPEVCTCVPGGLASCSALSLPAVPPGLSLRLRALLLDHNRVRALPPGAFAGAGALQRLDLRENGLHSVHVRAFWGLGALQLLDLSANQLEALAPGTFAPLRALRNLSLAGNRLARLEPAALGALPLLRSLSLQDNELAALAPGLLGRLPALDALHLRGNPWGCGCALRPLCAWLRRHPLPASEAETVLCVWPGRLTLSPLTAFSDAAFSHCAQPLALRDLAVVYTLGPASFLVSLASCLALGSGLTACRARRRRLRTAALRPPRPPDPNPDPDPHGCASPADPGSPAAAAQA

Regarding `NC(=NOC(=O)Nc1cccc(Cl)c1)c1ccno1`, the log fold change Tl+ flux in the experiment with F380Y is -0.00531; in the experiment with F380Y/beta1 it was 0.0032; in the experiment on F380Y/beta2Delta, 0.0232; in the experiment on F380Y/beta4, 0.000547; in [1] it was 0.0155; in the experiment with R275C it was -0.025. Further, the log fold change Tl+ flux in the experiment with R275C/beta1 is -0.0193; with R275C/beta2Delta, 0.00772; in the experiment with R275C/beta4 it was 0.0126; in the experiment with R275C/Slo1WT/beta2, 0.0133.
As for `NNC(=O)Cc1csc2nc(-c3ccccc3)nn12`, the log fold change Tl+ flux was 0.0124 in the experiment with F380Y; 0.00927 in the experiment on F380Y/beta1; 0.017 in the experiment on F380Y/beta2Delta; 0.00133 in the experiment with F380Y/beta4; -0.0179 in [1]; 0.0143 with R275C. Further, the log fold change Tl+ flux was 0.0323 in the experiment on R275C/beta1, 0.0113 in the experiment with R275C/beta2Delta, 0.0106 with R275C/beta4 and 0.0322 with R275C/Slo1WT/beta2.
For `CSc1n[nH]c(N)c1S(=O)(=O)C(C)C`, the log fold change Tl+ flux with F380Y is 0.0369; in the experiment on F380Y/beta1 it was 0.0175; in the experiment on F380Y/beta2Delta, 0.0116; in the experiment on F380Y/beta4, -0.00921; in experiment [1], 0.0306; in the experiment on R275C, -0.018. Further, the log fold change Tl+ flux in the experiment with R275C/beta1 is 0.0133; in the experiment on R275C/beta2Delta, -0.00282; in the experiment on R275C/beta4, 0.0217; with R275C/Slo1WT/beta2, 0.0141.
As to `CN(C)C=Nc1cc(Cl)c(-n2cccc2)cc1Oc1ccc(Cl)cc1`, the log fold change Tl+ flux in the experiment with F380Y is 0.0245; in the experiment with F380Y/beta1 it was 0.0128; in the experiment with F380Y/beta2Delta, -0.0305; in the experiment on F380Y/beta4, -0.016; in [1], 0.0223; with R275C, -0.0532. The log fold change Tl+ flux in the experiment on R275C/beta1 is -0.0556; in the experiment with R275C/beta2Delta, -0.0155; in the experiment with R275C/beta4, -0.0061; in the experiment with R275C/Slo1WT/beta2 it was -0.0144.
Take `Cc1nn(C)c2ncc(C(N)=O)c(Oc3ccc(Cl)cc3)c12`: the log fold change Tl+ flux is -0.00628 in the experiment on F380Y; -0.0132 in the experiment on F380Y/beta1; 0.0115 in the experiment on F380Y/beta2Delta; 0.049 in the experiment with F380Y/beta4; 0.0214 in [1]; -0.017 with R275C. Also, the log fold change Tl+ flux was 0.00427 with R275C/beta1, 0.0253 in the experiment on R275C/beta2Delta, -0.0279 in the experiment with R275C/beta4 and -0.0474 with R275C/Slo1WT/beta2.
Turning to `Cc1ccc(C)n1N(C)c1ccc([N+](=O)[O-])cn1`, the log fold change Tl+ flux in the experiment with F380Y is -0.186 (active); in the experiment on F380Y/beta1 it was -0.0343; in the experiment with F380Y/beta2Delta, -0.0717; with F380Y/beta4, 0.0203; in [1] it was -0.0125; with R275C, -0.0076. The log fold change Tl+ flux in the experiment on R275C/beta1 was -0.0949; in the experiment with R275C/beta2Delta it was -0.0509; in the experiment with R275C/beta4, 0.0498; in the experiment on R275C/Slo1WT/beta2, 0.00416.
Regarding `Cc1ccccc1C=C1N=C(c2ccccc2)OC1=O`, the log fold change Tl+ flux in the experiment on F380Y is -0.012; in the experiment on F380Y/beta1 it was 0.0199; in the experiment on F380Y/beta2Delta, 0.0497; in the experiment with F380Y/beta4 it was -0.0336; in experiment [1], -0.00351; in the experiment with R275C, -0.000743. For the same molecule, the log fold change Tl+ flux in the experiment with R275C/beta1 was 0.036; in the experiment on R275C/beta2Delta, 0.0102; with R275C/beta4, 0.00185; in the experiment on R275C/Slo1WT/beta2 it was 0.0353.
With `O=S(=O)(c1ccc(N2CCOCC2)nc1)N1CCN(c2c(Cl)cncc2Cl)CC1`, the log fold change Tl+ flux with F380Y was 0.0448; with F380Y/beta1 it was -0.00781; in the experiment with F380Y/beta2Delta, 0.0236; in the experiment on F380Y/beta4 it was -0.00865; in [1], -0.039; with R275C, 0.00433. The log fold change Tl+ flux in the experiment on R275C/beta1 is 0.0279; in the experiment on R275C/beta2Delta, 0.0194; with R275C/beta4, -0.0287; in the experiment with R275C/Slo1WT/beta2 it was 0.00545.
As to `CCSc1ccc(-c2noc(C(C)(C)C)n2)cn1`, the log fold change Tl+ flux in the experiment on F380Y is 0.0439; in the experiment on F380Y/beta1 it was 0.0323; in the experiment on F380Y/beta2Delta, -0.00176; in the experiment with F380Y/beta4, 0.0153; in experiment [1] it was -0.00182; in the experiment with R275C, 0.0189. Also, the log fold change Tl+ flux was 0.0241 with R275C/beta1, -0.0201 in the experiment on R275C/beta2Delta, 0.031 with R275C/beta4 and -0.00966 in the experiment on R275C/Slo1WT/beta2.
For the molecule `Cc1nnc(-c2ccccn2)[nH]c1=O`, the log fold change Tl+ flux with F380Y is -0.0188; with F380Y/beta1, -0.0365; with F380Y/beta2Delta, -0.0191; with F380Y/beta4, -0.0613; in experiment [1], 0.0158; in the experiment with R275C, 0.0139. Moreover, the log fold change Tl+ flux is -0.0558 in the experiment with R275C/beta1, 0.00421 in the experiment with R275C/beta2Delta, -0.00382 in the experiment with R275C/beta4 and 0.0227 with R275C/Slo1WT/beta2.
Take `N=C(N)Cc1c(Cl)cccc1Cl`: the log fold change Tl+ flux with F380Y is 0.017; in the experiment with F380Y/beta1, 0.00557; in the experiment with F380Y/beta2Delta, -0.000365; with F380Y/beta4 it was -0.0202; in [1], -0.0432; in the experiment on R275C, 0.0228. The log fold change Tl+ flux is 0.0441 with R275C/beta1, 0.028 in the experiment with R275C/beta2Delta, 0.0274 in the experiment on R275C/beta4 and 0.00537 in the experiment on R275C/Slo1WT/beta2.
Consider `COC(=O)c1cc(-c2nc(-c3ccc(Cl)cc3Cl)cs2)c(SC)s1`, for which the log fold change Tl+ flux is -0.0122 with F380Y; -0.00509 with F380Y/beta1; 0.0439 with F380Y/beta2Delta; 0.00731 in the experiment on F380Y/beta4; 0.00703 in experiment [1]; -0.00909 with R275C. Moreover, the log fold change Tl+ flux in the experiment on R275C/beta1 was -0.0387; with R275C/beta2Delta, 0.0331; with R275C/beta4 it was -0.0197; with R275C/Slo1WT/beta2, -0.00912.
In the case of `CC(C)(C)NC(=S)NNc1c(Cl)cncc1Cl`, the log fold change Tl+ flux in the experiment on F380Y is -0.00302; in the experiment on F380Y/beta1, -0.0136; with F380Y/beta2Delta it was -0.0137; with F380Y/beta4, -0.0352; in [1], -0.035; in the experiment on R275C, 0.0328. Also, the log fold change Tl+ flux in the experiment with R275C/beta1 was 0.0635; with R275C/beta2Delta, 0.00425; in the experiment on R275C/beta4, -0.00379; with R275C/Slo1WT/beta2 it was 0.0133.
